Among all 1,500 compounds or so, about 460 (31%) were called active. A selection follows. Measured potencies and affinities stand elsewhere. A number with no mark means an inactive call.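 How the source made its calls: active means viability at or below 80% at any tested concentration, marking the compound as toxic; inactive means the rest.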
test: viability loss in THP-1 monocytes – THP-1 cells, cytotoxicity control for Vif-APOBEC3G degradation inhibitor project, dose response (AID 1117359); conditions: THP-1 viability, CellTiter-Glo luminescence, 72 h; series mostly up to 40 µM; viability: at the top concentration

Row | SMILES | viability
1 | CCOC(=O)C1=C(COC(=O)/C=C/c2ccco2)NC(=O)NC1C (stereo not drawn) | 96.1%
2 | Cc1ccc(NC(=O)CN2C(=O)N/C(=C/c3ccco3)C2=O)cc1 | 106%
3 | C=CC1=C(C(=O)O)N2C(=O)C(NC(=O)Cc3ccccc3)C2SC1 (stereo not drawn) | 97.8%
4 | Cc1cc(C(=O)NCCCN2CCCC2=O)no1 | 111%
5 | CCOC(=O)C1=C(c2ccccc2)NC(=O)NC1c1cc(Cl)c(O)c(OC)c1 (stereo not drawn) | 101%
6 | Cc1nc(-c2noc(-c3ccccc3Cl)n2)c(C(F)(F)F)o1 | 86.2%
7 | COc1cccc(CC(=O)N2CCCC(CO)(Cc3ccc(F)cc3F)C2)c1 (stereo not drawn) | 80.7%
8 | COc1ccc(/C=N/NC(=O)CN2CCN(Cc3ccccc3)CC2)cc1Br | 101%
9 | O=C(COc1ccc([N+](=O)[O-])cc1)NC(C(=O)O)C(O)c1cccc([N+](=O)[O-])c1 (stereo not drawn) | 99.7%
10 | COc1cc(NC(=O)CSCC(=O)N(C)C2CCCCC2)cc(OC)c1 | 89.8%
11 | O=C(O)COc1ccc2c(c1)O/C(=C\c1ccco1)C2=O | 105%
12 | O=C(NC(=O)N1CCN(c2ccc([N+](=O)[O-])cn2)CC1)c1c(Cl)cccc1Cl | 106%
13 | CC(C)(C)OC(=O)N1CCN(c2ccc([N+](=O)[O-])cc2)CC1 | 93.8%
14 | CCc1ccccc1NC(=S)N(Cc1ccc(OC)cc1)CC1CCC(C(=O)O)CC1 (stereo not drawn) | 101%
15 | O=C(Cn1c(NCCO)nc2ccccc21)NCC(F)(F)F | 99.8%
16 | COc1cc(C(=O)NNC(=S)NCc2ccco2)cc(OC)c1OC | 84%
17 | Cc1ccc(C(=O)N/C(=C/c2cccnc2)C(=O)NCc2ccco2)cc1 | 99%
18 | Cc1ccc(C(CC(=O)NCc2ccco2)c2ccccc2)c(O)c1 (stereo not drawn) | 91.1%
19 | O=C(O)CSc1c2c(nc3cc(C(=O)Nc4cccc(C(F)(F)F)c4)ccc13)CCC2 | 103%
20 | COc1cc(/C=C2/C(=O)c3cccc([N+](=O)[O-])c3C2=O)c(Br)cc1O | 106%
21 | CCN(CC)c1ccc(NC(=O)CCS(=O)(=O)c2ccc(Br)cc2)c(C)c1 | 91.6%
22 | CCOC(=O)C(C)N1C(=O)S/C(=C\c2ccc(-c3ccccc3C(=O)O)o2)C1=O (stereo not drawn) | 93.5%
23 | CCN(CC)Cc1cc(O)c(CN(CC)CC)cc1O | 94.7%

Row | SMILES | viability
24 | CNC[C@H](O)c1ccc(O)c(O)c1 | 92.2%
25 | COc1cccc(NC(=O)CSc2nnc(-c3ccco3)c(-c3ccco3)n2)c1 | 97%
26 | CCOC(=O)CNc1nc2ccccc2n2c(C)nnc12 | 96.8%
27 | COc1cc(NCCCNC(C)C)c2nccc(C)c2c1 | 85.1%
28 | COc1cc(CC(=O)NCC(C)(C)N2CCOCC2)cc(OC)c1OC | 103%
29 | C[C@H](NC(=O)c1ccco1)C(=O)Nc1cccc([N+](=O)[O-])c1 | 99.8%
30 | COc1ccc(OC)c(N2C(=O)[C@@H]3C(c4ccccc4Cl)=NO[C@@H]3C2=O)c1 | 96%
31 | CCN(C(=O)CN1CCN(c2ccc(O)cc2)CC1)c1c(N)n(Cc2ccccc2)c(=O)[nH]c1=O | 102%
32 | COC1=C(Br)C(=O)c2nc(C)ccc2C1=O | 89.4%
33 | CCOc1cccc(=O)c2c(C)n(CC(=O)c3ccccc3)c(C)c12 | 84.6%
34 | COc1ccc(CNS(=O)(=O)c2cc(Br)cc3c2N(C(C)=O)C(C)C3)cc1 (stereo not drawn) | 94.4%
35 | Cc1[nH]n(-c2nc(-c3ccccc3F)cc(=O)[nH]2)c(=O)c1CCO | 93.4%
36 | COc1cc2ccccc2cc1C(=O)N1CCN(c2ccccc2O)CC1 | 87.3%
37 | C/C(=N\Nc1ccc([N+](=O)[O-])cc1[N+](=O)[O-])c1cc2c(ccc3ccccc32)oc1=O | 108%
38 | O=[N+]([O-])c1ccc2c(c1)S(=O)c1ccccc1-2 (stereo not drawn) | 102%
39 | CC1=Nc2cccc3cccc(c23)N1 | 97%
40 | CCS(=O)(=O)N1CCN(C(=O)c2cccc3ccccc23)CC1 | 91%
41 | O=c1c(O)cccc2cc(O)c(O)c(O)c12 | 91.7%
42 | CC12CCC(C(=O)Nc3ccc(Br)cn3)(OC1=O)C2(C)C (stereo not drawn) | 99.9%
43 | COc1ccc(S(=O)(=O)N2CCC(C(=O)NCc3cccnc3)CC2)cc1Cl | 96%
44 | O=C(Nc1ccc(C(=O)N2CCOCC2)cc1)c1ccccc1[N+](=O)[O-] | 84.2%
45 | O/C=c1\ccc2cccc3nc(C(F)(F)F)nc1c23 | 102%
46 | Cc1ccc(C)c(NC(=S)NCc2ccccc2)c1 | 95.1%

Row | SMILES | viability
47 | Cc1ccc(C(=O)NNS(=O)(=O)c2ccccc2[N+](=O)[O-])cc1 | 94.8%
48 | CN(C)c1ccc(N2C(=O)CSC2=S)cc1 | 104%
49 | CC(C)C(C)NC(=O)COc1ccc(S(=O)(=O)N2CCOCC2)cc1Cl (stereo not drawn) | 95.4%
50 | O=C1CC(Nc2ccc(N3CCOCC3)cc2)C(=O)N1CCc1ccccc1 (stereo not drawn) | 87.8%
51 | O=C(CNC(=O)c1ccc(Cl)cc1Cl)OCc1nnc(-c2ccccc2Br)o1 | 95.6%
52 | CCOC(=O)/C=C1\SC(C)C(=O)N1CC(=O)N(CCC#N)c1ccccc1 (stereo not drawn) | 90.8%
53 | CC(C)CC(NC(=O)/C(=C/c1ccco1)NC(=O)c1ccc(Br)o1)C(=O)O (stereo not drawn) | 101%
54 | CCC(C)(C)NC(=O)C(c1ccc(F)cc1)N(Cc1ccco1)C(=O)c1cnccn1 (stereo not drawn) | 92.5%
55 | O=C(Cc1csc(N2CCOCC2)n1)N/N=C/c1ccc(O)c(O)c1O | 108%
56 | O=C(CCN1CCN(c2ccccc2)CC1)N/N=C/c1ccc(O)c(O)c1O | 102%
57 | CC1CCCN(CC(O)CN2CCN(CC(O)CN3CCCC(C)C3)C(C)C2)C1 (stereo not drawn) | 101%
58 | COC(=O)c1ccccc1NC(=O)CCS(=O)(=O)c1ccc(Br)cc1 | 87.6%
59 | COc1cccc(NC(=O)CN(C)C(=O)CCCc2nc3ccccc3s2)c1 | 101%
60 | COC(=O)C1=C(O)/C(=C\c2ccc(CNC(=O)C(=O)Nc3ccc(C)c(C)c3)o2)N=C1C | 95.5%
61 | Cc1cn(C2CCCCO2)c(=O)[nH]c1=O (stereo not drawn) | 107%
62 | CC(=C\c1ccco1)/C=C1/SC(=S)N(CC(=O)O)C1=O | 110%
63 | O=C(CCCN1C(=O)/C(=C\c2ccco2)SC1=S)Nc1ccc2ccccc2c1 | 80.9%
64 | COc1ccc(NC(=O)c2cccnc2C(=O)O)c(OC)c1 | 103%
65 | COC(=O)c1ccccc1NC(=O)CNC(=O)c1ccc(OC)cc1 | 82.8%
66 | O=C(O)c1c2c(nc3ccc(Cl)cc13)CCC2 | 99.5%
67 | COc1ccc(CNC(=O)c2sc3nc4c(c(C(F)(F)F)c3c2N)CCC4)cc1OC | 96.3%
68 | Cc1ccc(C(c2nnnn2CC2CCCO2)N2CCN(C)CC2)cc1 (stereo not drawn) | 107%

From PubChem BioAssay AID1117359 (Southern Research Institute, 2015)
